Laboratory results reported in PubChem BioAssay AID1007 (NMMLSC, 2008).
Among all 190,000 compounds or so, about 80 (0.04%) were called active. Rule as the data show it: active = inhibition above about 40%. Only a sample is shown.

Target: Bcl-2-like protein 1 (Homo sapiens) (UniProt Q07817)
Assay: Bcl-XL/Bim peptide interaction blockers – biochemical, multiplexed, bead flow cytometry, human Bcl-XL, primary screen (AID 1007)
Settings: Bim peptide-Bcl-XL binding, fluorescence, at 10 µM, stronger effect = higher value

Sequence of Bcl-2-like protein 1 (Homo sapiens) (Q07817 whole entry, looked up): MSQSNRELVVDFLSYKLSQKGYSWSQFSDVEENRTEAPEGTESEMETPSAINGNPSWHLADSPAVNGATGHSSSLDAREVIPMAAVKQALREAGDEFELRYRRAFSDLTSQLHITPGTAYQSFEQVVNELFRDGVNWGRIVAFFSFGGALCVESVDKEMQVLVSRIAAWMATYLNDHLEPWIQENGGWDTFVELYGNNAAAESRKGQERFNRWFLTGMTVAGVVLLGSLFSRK

inhibition, inactive:
COc1ccc(-c2[nH]ncc2CN(C)Cc2cccnc2)c(F)c1 0%, Cc1ccc2c(c1)C1CN(C)CCC1N2S(=O)(=O)c1ccc(Oc2ccc([N+](=O)[O-])cc2)cc1 (stereo unspecified) -1%, CS(=O)(=O)N(CC(=O)N/N=C/c1ccccn1)c1ccc(Oc2ccccc2)cc1 -4%, CCOCCCNC(=O)C(=O)NCCCOCC -11%, O=C(COC(=O)Cc1ccc(F)cc1)Nc1cc(S(=O)(=O)N2CCOCC2)ccc1N1CCCC1 -11%, Cc1nc(N2CCC(C)CC2)c2c(C)c(C(=O)Nc3cc(F)ccc3C)sc2n1 -5%, Cc1ccc(C)c(CSc2nc(-c3ccco3)nc3c2c(=O)n(C)c(=O)n3C)c1 -2%, CCN(CC)CCn1c(/N=C/c2cc(Br)ccc2O)nc2ccccc21 -11%, O=[N+]([O-])c1ccccc1Nc1ccc(O)cc1 -5%, Cc1c(C(=O)O)nnn1-c1nonc1N 0%, CN1CCN(C(CNS(=O)(=O)c2cccs2)c2cccnc2)CC1 (stereo unspecified) 0%, O=C(Cc1cccs1)N/N=C/c1ccc(OCc2ccccc2)cc1 -4%, O=C(Nc1ccc2oc(-c3ccccc3F)nc2c1)c1ccco1 0%, O=c1c(Cl)c(NCc2ccc(F)cc2Cl)cnn1C12CC3CC(CC(C3)C1)C2 -8%, COC(=O)c1ccc(OCC(O)CN(CCO)CC(O)Cn2ccc3ccccc32)cc1 (stereo unspecified) -8%, CCc1ccc(-c2cc(C(=O)NN3CCN(C)CC3)c3ccccc3n2)cc1 -6%, COc1ccc(CCc2nnc(CCC(=O)NCc3cnn(-c4ccccc4C)c3)o2)cc1 0%, Cc1ccc(NC(=O)Cn2cccc2C2=NC(c3ccccc3)CO2)c(C)c1 (stereo unspecified) -2%, CC(Sc1nc2c([nH]c3ccccc32)c(=O)n1C)c1ccccc1 (stereo unspecified) -6%, O=C(Nc1ccccc1C(=O)N1CCOCC1)c1ccc(Cl)cc1 0%, Cc1nnc(SCC2=C(C(=O)O)N3C(=O)C(NC(=O)Cn4nc(C)c(Cl)c4C)C3SC2)s1 (stereo unspecified) -6%, O=C(NC(CC(=O)N1CCN(c2ccccc2)CC1)c1ccccc1)c1ccccc1Cl (stereo unspecified) -6%, COc1ccc(NC(=O)COc2ccc(C(=O)OCC(=O)N(C)C3CCS(=O)(=O)C3)cc2OC)cc1 (stereo unspecified) -2%, Cn1c(CCC(=O)Nc2ccccc2F)nnc1SCC(=O)Nc1ccccc1Cl -5%, COc1ccc(NC(=O)CC2C(=O)OCC3CCCCN32)cc1Cl (stereo unspecified) -4%, O=[N+]([O-])c1cccc(S(=O)(=O)N2CCCCCC2)c1 -7%, CCN1CCC2(CC1)N=C(c1ccc(F)cc1)C(=S)N2C(=O)c1ccc(C)cc1 -10%, Cc1ccc2c(=O)oc(N(C)C)nc2c1 1%, Cc1cc(C)c(C(N)=O)c(Cl)n1 -2%, CCOC(=O)c1ccc(NC(=O)C2CC(=O)Nc3nc4ccccc4n32)cc1 (stereo unspecified) 2%, CCn1c(N)c(Br)c(=O)[nH]c1=O -2%, C#Cc1ccc([C@@H]2C=C(C(=O)O)O[C@H](OCCCCO)C2)cc1 -4%, CCN(CC)CC1(O)CCN(C(=O)c2ccc(Cl)c(Cl)c2)CC1 0%, CCC(CC)c1nnc(NC(=O)/C=C/c2ccco2)s1 -8%, O=C(NCc1ccco1)C(=O)c1cn(CC(=O)N2CCCCCC2)c2ccccc12 -2%, COc1ccc(CNC(=O)CCCn2nc(C)c([N+](=O)[O-])c2C)cc1 -4%, O=C(N1CCCC1)C12CC3CC(C1)CC(C(=O)N1CCCC1)(C3)C2 -4%, Cc1ccccc1CN(c1ccc(C(=O)NCC2CCCO2)cc1)S(C)(=O)=O (stereo unspecified) -6%, O=C(c1cccc(F)c1)N1CCN(c2ccc([N+](=O)[O-])c3cccnc23)CC1 -4%, COc1cccc(C(=O)N2CCCC(CCC(=O)NCc3ccc(F)c(F)c3)C2)c1 (stereo unspecified) -1%, CCOC(=O)CCCNC(=O)COC(=O)c1cc(Br)c(Br)s1 2%, Cc1ccccc1-c1n[nH]c(=S)n1/N=C/c1ccc(-c2ccccc2Br)o1 -1%, CC1CCCC(C)N1/N=C/c1ccccc1OC(F)F (stereo unspecified) 2%, O=C1NC(c2ccccc2)CCC1(Cl)Cl (stereo unspecified) -5%, O=C(O)CC(SCC(=O)Nc1ccc(Br)cc1)C(=O)O (stereo unspecified) -2%, COc1cc(Cl)c(C)cc1NC(=O)COC(=O)c1cc(SC)ccc1Cl -6%, COC(=O)c1ccccc1SC1CC(=O)N(c2cccc(C)c2)C1=O (stereo unspecified) -2%, Cc1ccc(NC(=O)Nc2nnc(-c3ccncc3)s2)cc1 -2%, OCCn1c(-c2ccccc2)csc1=Nc1ccccc1 -3%, COc1ccccc1N1CCN(/N=C\C(Br)=C\c2ccccc2)CC1 -1%, Cc1nc2c(C(=O)NCc3cccs3)cnn2c(C)c1Cc1ccc(F)cc1 1%, O=C(CN(c1cccc(Cl)c1)S(=O)(=O)c1ccccc1)NN=C1CCCC1 -1%, CC(C)C(=O)Nc1c(O)c2ccccc2[nH]c1=O -4%, Cc1cc(C(=O)CCl)c(C)n1CC1COc2ccccc2O1 (stereo unspecified) 0%, COc1cccc2c(N/N=C/c3ccco3)cc(C)nc12 0%, CCc1ccccc1N1C(=O)C2C3CC(=O)C(c4ccccc43)C2C1=O (stereo unspecified) -2%, Cn1nnnc1-c1cc(Cl)cc(Cl)c1 0%, O=C(Oc1ccccc1Cl)c1ccc(N2CCOCC2)c([N+](=O)[O-])c1 3%, COc1ccc(Nc2nc(N)nc(CSC(=S)N3CCC(C)CC3)n2)cc1 20%, CC1CCN(c2ccc(C(=O)Nc3nnc(C4CC4)s3)cc2[N+](=O)[O-])CC1 -12%, NS(=O)(=O)c1cccc(NC(=O)COC(=O)/C=C/c2ccco2)c1 -2%, N#CC1=C(N)Oc2[nH]c(=S)[nH]c(=O)c2C12C(=O)Nc1ccccc12 (stereo unspecified) -1%, Nc1[nH][nH]c(=O)c1N=Nc1ccc2c(c1)OCO2 0%, Cc1cc[n+](-c2[nH]c(=O)sc2/C=N/NC(=O)c2ccccc2[O-])cc1C -7%, O=C(NCC(O)c1ccc([N+](=O)[O-])cc1)C1CCCCC1 (stereo unspecified) 0%, CCCC(C)C(=O)NCc1ccncc1 (stereo unspecified) 0%, CCOc1ccc(S(=O)(=O)Nc2nccs2)cc1 -2%, CCOC(=O)c1c(C)n(C)c2ccc(OC)c(NS(=O)(=O)CC)c12 -7%, COc1cc(C(=O)NCc2ccc3c(c2)cc(C)n3C)cc(OC)c1OC -2%, O=c1[nH]oc(O)c1-c1ncc(C(F)(F)F)cc1Cl -2%, COc1ccc(CC(=O)N[C@@H](CCSC)c2nc3ccccc3[nH]2)cc1 -5%, Cc1cccc(NC(=S)NC(=O)c2ccc(Br)o2)c1 0%, Cc1c(-c2cccc(Cl)c2)nc2ccccc2c1C(=O)OCC(=O)N(C)C1CCS(=O)(=O)C1 (stereo unspecified) 0%, CCOC(=O)C1=C(C)N=C2c3ccccc3C(=O)C2C1c1ccc(Br)cc1 (stereo unspecified) -6%, Cc1ccc(-c2nn(-c3ccccc3)cc2C(=O)Nc2cccc(S(=O)(=O)N3CCOCC3)c2)cc1 -14%, CN(C)c1ccc(C=NCCc2ccc(S(N)(=O)=O)cc2)cc1 -3%, COc1ccccc1-n1c(C)nc2cc(C(=O)NCc3ccc4c(c3)OCO4)ccc21 -10%, CCOC(=O)c1ccc(N2C(=O)CC(N3CCN(C(=O)c4ccccc4)CC3)C2=O)cc1 (stereo unspecified) -1%, O=[N+]([O-])c1ccc(F)cc1Oc1nc(-c2cccnc2)nc2ccccc12 1%, COc1ccc(/C=N/N=C/c2c[nH]c(=O)c(C#N)c2Nc2ccccc2)cc1 11%, COc1cc(C2OC(c3cc(OC)c(OC)c(OC)c3)C(C)C2C)cc(OC)c1OC (stereo unspecified) -1%, CN(C)CCCCCN(C)Cc1cc2ccccc2o1 -2%, COc1ccc(C(=O)COC(=O)COc2ccc(C)c(C)c2)cc1 -2%, Cc1ccc(S(=O)(=O)N(C)c2ccc(OCC(=O)NC3=NCCS3)cc2)cc1 0%, CC(=O)NC1C(Oc2ccc(C)cc2)OC2COC(c3ccco3)OC2C1O (stereo unspecified) -6%, Cc1ccc(C(=O)C(=S)N2CCOCC2)cc1 -9%, COc1cc(CN2CCNC(=O)C2CC(=O)NCCc2ncccc2C)cc(OC)c1 (stereo unspecified) -3%, C=CCn1c(SCC(=O)CC(=O)OCC)nc2cc(C(=O)N3CCC(C(N)=O)CC3)ccc2c1=O -5%, Cc1ccc(C)c(NC(=O)CCC(=O)N/N=C2/CC(=O)CC(C)(C)C2)c1 0%, Cc1cc(C)c[n+](-c2nc3ccccc3nc2[N-]S(=O)(=O)c2cccs2)c1 -3%, O=C(Nc1cccc(C(F)(F)F)c1)c1ccc(N2CCNCC2)c([N+](=O)[O-])c1 0%, O=C(NCc1cccs1)C1CCN(S(=O)(=O)c2ccc(Cl)cc2)CC1 0%, CCN(CC(=O)NC(=O)NCc1ccccc1)Cc1nc2ccccc2c(=O)[nH]1 1%, C/C(=N/OC(=O)c1c(-c2c(F)cccc2Cl)noc1C)c1cnccn1 -3%, Cc1ccc(-c2nn(-c3cccc(F)c3)cc2CNCCc2ccncc2)o1 -2%, O=C(CSc1ccccc1F)NC1CCS(=O)(=O)C1 (stereo unspecified) 0%
